The values that follow come from PubChem BioAssay (NCATS).

Inconclusive results are not listed. Values without a mark were called inactive. Activity calls are given as the source filed them. Calls come from the whole dose curve; as a rule, active = well fitted inhibition curve with a large enough effect; inconclusive = small, poorly fitted or top-dose-only effect; inactive = flat fitted curve, though single readings scatter.
% is set by controls: 0 for no effect and ±100 for the full control effect.

Chain of Calcium and integrin-binding protein 1 (Homo sapiens) (Q99828 whole entry, looked up): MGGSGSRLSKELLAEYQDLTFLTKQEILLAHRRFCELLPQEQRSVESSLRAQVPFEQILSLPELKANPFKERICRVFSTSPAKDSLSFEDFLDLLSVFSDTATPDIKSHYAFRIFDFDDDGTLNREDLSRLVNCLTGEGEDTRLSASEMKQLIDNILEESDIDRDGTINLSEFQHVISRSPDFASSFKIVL

The assay concerns the target Calcium and integrin-binding protein 1 (Homo sapiens) (UniProt Q99828). In words: Primary qHTS for Identification of Calcium Integrin Binding Protein 1 (CIB1) Competitor (AID 1508620).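 Note: GST tagged CIB1 binding a fluorescein labelled alphaIIb integrin peptide tracer; top concentration of the series differs between compounds.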 Particulars: CIB1-GST / FITC-alphaIIb peptide fluorescence polarization; series mostly up to 114 µM; activity change, negative = inhibition: at the top concentration. In outline: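 Fluorescence polarization competition: CIB1-GST (1 uM final) preincubated with compound 15 min at room temperature, then FITC-labeled alphaIIb peptide (100 nM final) added for another 15 min. Polarization read at Ex 480/Em 540.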
Take `COc1cccc(CNc2ccc(S(=O)(=O)Nc3nc(C)cs3)cc2)c1O`: the “activity change, negative = inhibition” value is -8.75%.
On to `Cc1ccc(NS(=O)(=O)c2cc3c(cc2NC(C)C)NC(=O)CC3)cc1C`, for which the “activity change, negative = inhibition” value is 1.13%.
Turning to `Cc1c(C(=O)OC[C@H]2CCCO2)[nH]c2c1C(=O)CC(c1ccco1)C2` (stereo not given in full), the “activity change, negative = inhibition” value is -17.8%.
Regarding `O=C(Nc1ncc(-c2ccccc2)s1)c1ccc(-c2cccc([N+](=O)[O-])c2)o1`, the “activity change, negative = inhibition” value was 0.306%.
Take `O=C(O)c1ccc(CSc2nnc(-c3cccc([S+](=O)([O-])N4CCCC4)c3)n2-c2ccccc2)cc1`: the “activity change, negative = inhibition” value was -17.6%.
Still for that read-out and setting: under `Cc1ccc(OCCn2c(CCNC(=O)/C=C/c3ccccc3Br)nc3ccccc32)cc1` stands 27.3%; under `Cn1c2cc(Br)sc2c2cnn(Cc3ccc(F)cc3)c(=O)c21`, 6.01%.
Still for that read-out and setting: under `Cc1cccc(CNc2ncnc3ccc(-c4cccc(Cl)c4)cc23)c1` stands -1.97%; under `Oc1ccc(/C=C/c2ccccc2F)c2cccnc12`, -4.89%.
On the same count and under the same terms, under `CCC(CC)C(=O)NCCc1nc2ccccc2n1CCOc1ccc(C)cc1` stands 19.4%.
Regarding `CCn1cnc2c(Nc3ccc(CC(=O)N=C(N)N)cc3)nc(C#N)nc21`, the “activity change, negative = inhibition” value is 2.97%.
Still for that read-out and setting: next, `O=C(NCCc1nc2ccccc2n1CCOc1ccc(F)cc1)C1CCCCC1`: 4.4%; `COc1cc(O)c(C(CC(=O)N2CCCCCC2)c2ccc3c(c2)OCO3)c(OC)c1` (stereo not given): -2.69% [at 228 µM]; `O=C1CN(S(=O)(=O)c2ccc3c(c2)OCCO3)CCN1S(=O)(=O)c1c(F)cccc1F`: -0.843%.
Consider `CC(=O)Nc1sc2c(c1-c1nc3ccccc3s1)CC(C)NC2` (stereo not given), for which the “activity change, negative = inhibition” value was 12%.
Same read-out and setting: under `Cc1ccc(NS(=O)(=O)c2cc3c(cc2C)OCC(=O)N3)cc1C` stands 3.46%.
On the same count and under the same terms, next, `COc1cccc(CN2C(=O)c3ccccc3NC2c2ccc(OC)c(COc3ccc(NC(C)=O)cc3)c2)c1` (stereo not given): 3.22%.
On the same count and under the same terms, under `NC(=O)c1ccccc1-c1noc(-c2ccccc2F)n1` stands 2.46%; under `CC(=O)Nc1sc2c(c1-c1cccc(N(C)C)c1)CCNC2`, 2.47%.
Consider `Cn1ccc2cc(-c3ccc4ncnc(NCc5cccs5)c4c3)ccc21`, for which the “activity change, negative = inhibition” value was 6.55%.
As for `O=C(c1ccc(-c2cnc3c(O)cccc3c2)cc1)N1CCNCC1`, the “activity change, negative = inhibition” value was -20.4%.
On the same count and under the same terms, next, `COc1ccc(C2=Nn3c(nnc3-c3ccccc3O)SC2)cc1`: -0.42%; `O=[S+]([O-])(c1ccc2c(c1)OCCO2)N1CCN([S+](=O)([O-])c2c(F)cc(F)cc2Br)CC1`: 4.34%.
Still for that read-out and setting: under `c1csc(CNc2ccc(N3CCCCC3)cc2)c1` stands 0.2%.
Take `Cc1cc(C)nc(NC(=C(C#N)C#N)N2CCN(c3cccc(C(F)(F)F)c3)CC2)c1`: the Potency entry is “inactive”.
As to `NCCC(=O)Nc1cccc(-c2nn3c(=O)cc(N4CCNCC4)nc3s2)c1`, the “activity change, negative = inhibition” value was 5.57%.
As to `c1cncc(-c2ccc(CNc3nc(N4CCCC4)nc4ccccc34)cc2)c1`, the “activity change, negative = inhibition” value was 14.6%.
As for `O=C1NC2=C(C(=O)CCC2)C(c2ccccc2Cl)N1` (stereo not given), the “activity change, negative = inhibition” value is 7.09%.
On the same count and under the same terms, next, `Cc1ccccc1C[C@H](C(=O)O)N1C(=O)c2ccc(C(=O)O)cc2C1=O`: 2.29%.
Still for that read-out and setting: next, `O=C(Nc1nnc(-c2ccncc2)s1)NC12CC3CC(CC(C3)C1)C2`: 9.63%.
For the molecule `O=C1CCCC2=C1C(c1[nH]ncc1Cl)N=C(Nc1nc3c(Cl)cccc3o1)N2` (stereo not given), the “activity change, negative = inhibition” value is -2.81%.
`CC(C)(C)OC(=O)Cc1nnc(-c2nc3ccccc3[nH]2)s1`: the “activity change, negative = inhibition” value was -11.6%.
For the molecule `COc1ccc(NCc2ccc(O)c3ncccc23)nc1`, the “activity change, negative = inhibition” value was 20.3%.
For the molecule `Cc1ccc2nc3sc(C(=O)NC4CCCC4)cc3cc2c1`, the “activity change, negative = inhibition” value is 7.06%.
The same measure, in the same setting: next, `COc1cc(O)c(C(CC(=O)N2CC(C)CC(C)C2)c2ccc(O)cc2)c(OC)c1` (stereo not given): 4.16% [at 228 µM].
On the same count and under the same terms, next, `FC1(F)Oc2ccc(-c3ccc4ncnc(NCc5cccs5)c4c3)cc2O1`: 4.67%.
`Cc1cc(NS(=O)(=O)c2ccc(NC(=O)Cc3ccc(Cl)c(Cl)c3)cc2)on1`: the “activity change, negative = inhibition” value is -25.2%.
Regarding `Brc1cnc2nc(SCc3ccccc3)[nH]c2c1`, the “activity change, negative = inhibition” value was 0.0892%.
Regarding `COc1ccc(C2c3c(ncn(CCCc4ccccc4)c3=N)Oc3ccc4ccccc4c32)cc1OC` (stereo not given), the “activity change, negative = inhibition” value is 0.508%.
With `Cc1cc(C)nc(NC(=S)N2CCN(c3cncnc3)CC2)c1`, the “activity change, negative = inhibition” value was -0.398%.
